Source: PubChem BioAssay (National Center for Advancing Translational Sciences (NCATS))
CtBP-E1A blk = blocks the CtBP interaction with E1A; 0.49% of 340,000 active; activity change, % (no concentration beside the values); AID 651724; AlphaScreen GST-E1A/His-CtBP binding, 1536-well; hits give low values; in the data active means activity change below about -65%; inconclusive means mostly about -30% to -63%; further: on the % scale 0 is the no-effect control and ±100 the full control effect
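GST-E1A and His-tagged CtBP (125 nM each as 5X stock) were preincubated with pin-transferred compound for 2 h at 37 °C in the dark, then glutathione donor and nickel acceptor beads were added for 1 h before AlphaScreen reading.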
JMJD2A Tudor inh = inhibitors of human JMJD2A Tudor domain | AlphaScreen JMJD2A-Tudor / H3K4me3 peptide binding | 4.4% of 390,000 active | Potency, µM (doses to about 114 µM), for inactives: top-dose activity change, negative = inhibition, usual class: inhibitors; further: potency means the concentration at half of the fitted maximal effect; on the % scale 0 is the no-effect control and ±100 the full control effect; nearly all actives have a fitted effect of over 50% in size
HP1b binding inh = inhibitors of HP1-beta chromodomain binding to methylated histone tails | P83916 | AlphaScreen HP1-beta / biotin-H3K9me3 peptide binding | Potency, µM (top dose mostly 114 µM), without a hit: top-dose activity change, negative = inhibition, actives largely listed as inhibitors | 0.56% of 390,000 active; further: potency means the concentration at half of the fitted maximal effect; nearly all actives have a fitted effect of over 70% in size
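AlphaScreen: HP1-beta (50 nM) preformed 30 min with biotin-H3(1-18)K9me3 peptide (50 nM) in PBS pH 7.4, 0.01% Tween-20. Compound added for 30 min at RT, then streptavidin donor/nickel chelate acceptor beads (10 ug/mL) for 30 min.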
BAZ2B block = inhibitors of human BAZ2B bromodomain; AlphaScreen BAZ2B-H3K14Ac peptide displacement; Potency, µM (top dose mostly 114 µM), without a hit: top-dose activity change, negative = inhibition, hits mostly inhibitors; 4.4% of 360,000 active; Q9UIF8; further: potency means the concentration at half of the fitted maximal effect; on the % scale 0 is the no-effect control and ±100 the full control effect; nearly all actives have a fitted effect of over 60% in size
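Complex of BAZ2B and biotin-H3K14Ac (50 nM apiece) forms over 30 min at RT, then faces library compounds up to 110 uM for another 30 min; AlphaScreen beads added, 20 min dark incubation, luminescence read.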
G9a block = blocks human histone lysine methyltransferase G9a; Q96KQ7; G9a H3K9 monomethylation, AlphaScreen, 2 h; Potency, µM (series often up to 102 µM), for inactives: at the highest dose activity, negative = inhibition, hits mostly inhibitors; 8.8% of 350,000 active; AID 504332; further: potency means the concentration at half of the fitted maximal effect; on the % scale 0 is the no-effect control and ±100 the full control effect; nearly all actives have a fitted effect of over 75% in size
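AlphaScreen detection with an anti-monomethyl H3K9 antibody quantified product after a 2 h room-temperature reaction containing 500 nM biotinylated H3K9 peptide, 20 µM SAM and 20 nM enzyme, which had been preincubated 15 min with compound.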
Six1-Eya2 inh = inhibitors of human Six1/Eya2 interaction; 0.56% of 360,000 active; AlphaScreen GST-Six1/His-Eya2 binding, biochemical; hits give low values; Q15475+O00167; activity change, % (test concentration not listed); in the data active means activity change below about -65%; inconclusive means mostly about -30% to -63%; further: on the % scale 0 is the no-effect control and ±100 the full control effect
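Six1/Eya2 binding was read as AlphaScreen signal after compounds were pinned into GST-Six1 plus His-tagged Eya2 (5X stock 250/500 nM) in pH 8.0 Tris/NaCl/TCEP buffer, beads added, then incubated 1 h, 37 C, dark.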
* = called active by the depositor; ? = inconclusive; . = no result given; [ ] = remark or other dose. This is a sample that favours compounds with a hit; in the whole collection about 10% have one here. Unless noted, the call rests on the fitted dose curve; in most records, active means well fitted inhibition curve with a large enough effect; inconclusive means small, poorly fitted or top-dose-only effect; inactive means no such curve, though single readings can be large or run the other way.

SMILES	CtBP-E1A blk	JMJD2A Tudor inh	HP1b binding inh	BAZ2B block	G9a block	Six1-Eya2 inh
CCOc1cc(/C=N/Nc2ncc(C)c(=O)[nH]2)ccc1O	-81*	-6%	35%	-12%	7%	?
CCn1ccnc1[C@@H]1C[C@H]2CN(Cc3cccc(Cl)c3)C(=O)[C@]23CCCN13	-1	-4%	22%	-3%	15%	-2
CCOC(=O)CC(=O)COc1nc2cc3c(nc2o1)CCCC3	-6	?	40%	4%	45µM*	-14
O=C(O)c1ccc(C=NN=Cc2ccco2)cc1	-6	-8%	22%	.	.	2
O=C(O)CN1C(=O)SC(Nc2ccccc2C(=O)O)C1=O (stereo not drawn)	2	?	5%	?	40µM*	4
CC(C)CCc1noc(CN2CCC(CCN3CCCC3=O)CC2)n1	7	-6%	40%	-7%	17%[59 µM]	3
CCOc1ccc2nc(NC(=O)Cn3cnc4c3c(=O)n(C)c(=O)n4C)sc2c1	-6	-28%	17%	-7%	79µM*	-3
COc1ccc(N2CCN(C(=O)c3ccc4c(c3)NC(=O)C(CSCc3ccc(C)cc3)N4)CC2)cc1 (stereo not drawn)	.	.	.	?	7.9µM*	.
O=C(Nc1ccc(S(=O)(=O)NCc2ccccc2)cc1)C1CCCCC1	-2	-3%	26%	-12%	-18%	15
CCn1c(-c2cc(-c3ccc(OC(C)C)cc3)nc3ccccc23)n[nH]c1=S	-16	-20%	4%	-34%	28µM*	-11
Cc1ccc(-n2cnc3c(sc4nc(N5CCOCC5)c5c(c43)CCCC5)c2=O)cc1	10	-14%	51%	-12%	50µM*	7
COc1cccc(OC)c1C1=Nn2c(nnc2-c2ccccc2C)SC1	.	-30%	.	.	.	.
Cc1sc(N=Nc2ccc(N(C)C)cc2)[n+]([O-])c1C	-14	.	.	.	.	?
CCc1nc(N2CCN(C(=O)CCl)CC2)c2c3c(sc2n1)CC(C)CC3 (stereo not drawn)	3	-29%	17%	-25%	79µM*	-3
COc1ccnc(N2CCN(c3cccc(C(F)(F)F)c3)CC2)c1C#N	11	1%	20%	10%	-13%[2.33 µM]	6
C[C@@H]1COC(=O)[C@@H](NC(=O)OCC2c3ccccc3-c3ccccc32)C/C=C\C[C@@H](CC(=O)N(CCO)Cc2ccccc2)C(=O)N1	0	?	10%	.	.	-3
COc1cccc(OCC(O)CN2CCN(CCN3C(=O)c4cccc5cccc(c45)C3=O)CC2)c1 (stereo not drawn)	-1	?	1%	-38%	50µM*	-5
O=[S+]([O-])(c1c(F)cccc1F)N1CCN([S+](=O)([O-])c2csc3ccccc23)CC1	.	-16%	.	.	.	.
O=C1c2ccccc2NC(c2cccc(F)c2)N1Cc1ccco1 (stereo not drawn)	-10	-25%	13%	56µM*	?	-10
CC(C)(C)NC(=O)C1C(c2ccc(C(F)(F)F)cc2)=Nc2ccccc2N1C(=O)c1cccc2ccccc12 (stereo not drawn)	4	.	.	.	.	1
Cn1c2ccccc2c(=O)c2ccc(C#CC3(N)CCCCC3)cc21	13	6%	77%	3%	40µM*	7
COc1ccc(-c2onc(C)c2C)cc1S(=O)(=O)Nc1ccc(OC(F)(F)F)cc1	.	-18%	40%	-4%	-3%[59 µM]	.
CCN(CC)C(=O)CSc1nc2c(sc(=S)n2-c2ccccc2)c(=O)n1Cc1ccco1	-13	-28%	-31%	56µM*	40µM*	-15
CCCCOc1cccc(C(=O)N(Cc2ccccc2)C2CCS(=O)(=O)C2)c1 (stereo not drawn)	16	-19%	7%	-2%	6%	-1
Cc1ccsc1CN(C)c1ncnc2ccc(-c3ccc4c(c3)OCO4)cc12	.	-32%	.	.	.	.
SMILES	CtBP-E1A blk	JMJD2A Tudor inh	HP1b binding inh	BAZ2B block	G9a block	Six1-Eya2 inh
CCOc1ccc(-c2cc(NC(=O)c3cccc(Cl)c3)c(C(=O)OC)s2)cc1	.	-4%	62%	0%	20%[59 µM]	.
COc1cccc(N=Nc2ccc3ccccc3c2O)c1	.	2.8µM*	?	1.6µM*	.	-82*
Cc1noc(/C=C/c2ccccc2F)c1S(=O)(=O)N1CCC(C(=O)N(C)Cc2ccco2)CC1	.	-11%	17%[57 µM]	-6%	2%[59 µM]	.
COC(=O)C(NC(=O)CCc1c(C)nc2c(-c3ccccc3)c(C)nn2c1C)C(C)C (stereo not drawn)	.	-3%	32%	3%	-24%[59 µM]	.
O=c1cc(O)n(-c2ccc(F)cc2)c(=S)[nH]1	4	-3%	33%	-1%	32µM*	9
Cc1occc1-c1nnc(SCC(=O)NCCc2ccccc2)o1	-2	-24%	-18%	-23%	-1%	7
Cc1ccc(NC(=S)NCc2ccc3c(c2)cc(C)n3C)c(C)c1	.	22µM*	?	?	-28%	?
COc1cc(/C=C/[N+](=O)[O-])ccc1OCc1cccc(C(=O)O)c1	2	-31%	7%	28µM*	14µM*	-76*
Cc1nnc(C)n1/N=C/c1ccc(-c2ccccc2Cl)o1	-7	?	-12%	-12%	50µM*	0
CCOC(=O)n1ccn(C)c1=S	.	.	.	.	-3%[21.5 µM]	.
O=S(=O)(c1ccc2c(c1)OCCO2)N1CCN(S(=O)(=O)c2ccccc2OC(F)(F)F)CC1	.	-11%	.	.	.	.
CC(C)c1ccc(/C=N/N2CCCCC2)cc1	-21	?	22µM*	32µM*	10µM*	-16
COC(=O)c1cc(C(=O)Nc2nnc(CC(C)(C)C)s2)cc([N+](=O)[O-])c1	1	-27%	?	-8%	45µM*	-4
COc1cccc(C(=O)Nc2sc3c(c2C(=O)O)CCCC3)c1	0	-16%	3%	-17%	3%	-15
CN1CCN(/N=C/c2ccc(-c3ccc([N+](=O)[O-])cc3Cl)o2)CC1	-22	56µM*	?	28µM*	25µM*	-19
CCCCN(C=O)c1c(CC)nc2ccc(C(=O)Nc3cc(-c4ccccc4)ccc3OC)cn12	-7	.	.	.	.	-1
Cc1ccc(NC(=O)COc2ccc3c(c2)OCO3)c(Cl)c1	-23	-9%	24%	-3%	-6%[12.7 µM]	-2
